Experiment [1] can be described thus: antimalarial activity against Dd2 strain (AID 2302;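 active means growth inhibition above 50% at the single 2 µM test dose, taken to imply half-maximal potency below 2 µM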;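 further: 0% = DMSO untreated growth and 100% = chloroquine plus artemisinin killed control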). The settings on record: P. falciparum Dd2 in RBCs, LDH growth readout, 72 h; at 2 µM; hits give high values.
The nature of experiment [2]: HepG2 cytotoxicity, primary screen, cytotoxicity control for P. falciparum antimalarial project, cell-based, ATP luminescence (AID 2303;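 active means inhibition above 50%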;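 further: 0% = DMSO wells and 100% = digitonin-killed cells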). The settings on record: HepG2 viability, 24-48 h, at 10 µM, hits give high values.
Experiment [3] has as its target L-lactate dehydrogenase (Plasmodium falciparum (isolate CDC / Honduras)) (UniProt Q27743). As to the kind of experiment: PfLDH activity inhibition – cell lysate, 3D7 strain, counter-screen for P. falciparum growth inhibition project (AID 2304).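 Further: 0% = vehicle and 100% = reference inhibitor.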 As to conditions: P. falciparum 3D7 crude extract, LDH APAD/NBT absorbance; at 2 µM; hits give high values.
The nature of experiment [4]: inhibition of 3D7 malaria parasite growth – strain 3D7 (AID 2306).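 Further: 0% = DMSO wells and 100% = chloroquine plus artemisinin control wells.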 As to conditions: P. falciparum 3D7 erythrocytic growth, LDH absorbance, 72 h; at 2 µM; hits give high values.
For experiment [5], the target named is Calcium-dependent protein kinase 1 (Plasmodium falciparum (isolate 3D7)) (UniProt P62344). As to the kind of experiment: PfCDPK1 kinase inhibitors, biochemical, TCAMS library (AID 1159585; cut-off not given, nearly all actives have IC50 up to about 0.98 µM;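 further: inhibitors leave more ATP so luminescence rises with inhibition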). As to conditions: recombinant PfCDPK1, Kinase-Glo ATP depletion luminescence.
Experiment [6] deals with Plasmodium falciparum protein kinase 6 (PK6, PF3D7_1337100) (UniProt Q8IDW1). As to the kind of experiment: PfPK6 kinase inhibitors, biochemical, TCAMS library (AID 1159586). As to conditions: recombinant PfPK6, Kinase-Glo ATP depletion luminescence. For orientation: In Kinase-Glo more light means more ATP remaining.
Experiment [7] addresses Protein kinase 7 (PK7), Plasmodium falciparum 3D7 (PF3D7_0213400) (UniProt Q7YTF7). As to the kind of experiment: inhibition of Plasmodium PK7 catalytic activity – biochemical, TCAMS antimalarial set, Kinase-Glo luminescence (AID 1159587). The settings on record: recombinant PfPK7, Kinase-Glo ATP depletion luminescence.
Experiment [8] concerns the target Calcium-dependent protein kinase 4 (Plasmodium falciparum (isolate 3D7)) (UniProt Q8IBS5). As to the kind of experiment: PfCDPK4 kinase inhibitors, biochemical, TCAMS library (AID 1159588; cut-off not given, nearly all actives have IC50 up to about 0.91 µM). As to conditions: recombinant PfCDPK4, Kinase-Glo ATP depletion luminescence.

Values without a mark were called inactive. For some of these results: Results with a measured potency or affinity are listed apart. The source made the active and inactive calls. Unless noted, how the calls were made is not given here.

Calcium-dependent protein kinase 4 (Plasmodium falciparum (isolate 3D7)), sequence (Q8IBS5 whole entry, looked up): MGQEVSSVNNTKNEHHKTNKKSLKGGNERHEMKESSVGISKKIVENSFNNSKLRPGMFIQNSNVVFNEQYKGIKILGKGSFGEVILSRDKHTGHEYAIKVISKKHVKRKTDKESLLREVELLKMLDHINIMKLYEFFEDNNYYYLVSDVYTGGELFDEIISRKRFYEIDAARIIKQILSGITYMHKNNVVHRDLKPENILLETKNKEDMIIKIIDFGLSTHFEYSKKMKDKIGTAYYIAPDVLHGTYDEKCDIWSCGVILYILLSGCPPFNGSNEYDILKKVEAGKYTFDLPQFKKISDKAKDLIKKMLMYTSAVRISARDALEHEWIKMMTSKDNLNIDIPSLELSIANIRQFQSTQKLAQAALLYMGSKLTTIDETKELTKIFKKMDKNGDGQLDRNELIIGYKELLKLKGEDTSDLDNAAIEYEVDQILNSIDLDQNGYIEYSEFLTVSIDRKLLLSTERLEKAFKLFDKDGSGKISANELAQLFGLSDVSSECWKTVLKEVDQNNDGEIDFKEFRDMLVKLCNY
L-lactate dehydrogenase (Plasmodium falciparum (isolate CDC / Honduras)), sequence (Q27743 whole entry, looked up): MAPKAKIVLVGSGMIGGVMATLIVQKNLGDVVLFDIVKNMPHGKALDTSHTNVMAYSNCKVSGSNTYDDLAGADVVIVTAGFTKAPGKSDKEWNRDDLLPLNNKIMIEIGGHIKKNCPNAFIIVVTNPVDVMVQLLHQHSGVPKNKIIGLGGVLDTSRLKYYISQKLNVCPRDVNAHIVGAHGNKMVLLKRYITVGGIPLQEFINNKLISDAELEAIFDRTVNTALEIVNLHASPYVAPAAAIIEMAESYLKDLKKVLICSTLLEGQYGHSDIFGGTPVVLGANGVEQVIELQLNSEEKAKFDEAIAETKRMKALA
Plasmodium falciparum protein kinase 6 (PK6, PF3D7_1337100), sequence (Q8IDW1 1-305): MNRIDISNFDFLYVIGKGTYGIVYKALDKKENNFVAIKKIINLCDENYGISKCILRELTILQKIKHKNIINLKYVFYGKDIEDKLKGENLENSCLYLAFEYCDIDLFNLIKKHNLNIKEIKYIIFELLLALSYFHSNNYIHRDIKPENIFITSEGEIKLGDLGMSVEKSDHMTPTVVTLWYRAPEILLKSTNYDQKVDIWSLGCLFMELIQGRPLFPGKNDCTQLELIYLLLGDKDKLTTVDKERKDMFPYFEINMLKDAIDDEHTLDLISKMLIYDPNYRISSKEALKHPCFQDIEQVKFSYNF
Calcium-dependent protein kinase 1 (Plasmodium falciparum (isolate 3D7)), sequence (P62344 whole entry, looked up): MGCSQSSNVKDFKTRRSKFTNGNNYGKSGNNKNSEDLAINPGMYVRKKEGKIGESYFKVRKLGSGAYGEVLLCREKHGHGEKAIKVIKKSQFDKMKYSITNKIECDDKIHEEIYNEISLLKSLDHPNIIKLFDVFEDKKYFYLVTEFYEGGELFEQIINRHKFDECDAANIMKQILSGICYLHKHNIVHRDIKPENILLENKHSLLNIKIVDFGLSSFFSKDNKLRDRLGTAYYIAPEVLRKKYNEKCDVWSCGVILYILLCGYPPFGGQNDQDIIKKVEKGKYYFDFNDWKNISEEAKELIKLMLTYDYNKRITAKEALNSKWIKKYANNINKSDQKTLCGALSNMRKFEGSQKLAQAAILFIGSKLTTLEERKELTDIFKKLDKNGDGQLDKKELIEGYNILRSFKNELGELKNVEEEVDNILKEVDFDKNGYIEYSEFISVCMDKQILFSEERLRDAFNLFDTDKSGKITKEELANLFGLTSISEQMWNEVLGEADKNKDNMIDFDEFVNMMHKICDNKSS
Protein kinase 7 (PK7), Plasmodium falciparum 3D7 (PF3D7_0213400), sequence (Q7YTF7 1-343): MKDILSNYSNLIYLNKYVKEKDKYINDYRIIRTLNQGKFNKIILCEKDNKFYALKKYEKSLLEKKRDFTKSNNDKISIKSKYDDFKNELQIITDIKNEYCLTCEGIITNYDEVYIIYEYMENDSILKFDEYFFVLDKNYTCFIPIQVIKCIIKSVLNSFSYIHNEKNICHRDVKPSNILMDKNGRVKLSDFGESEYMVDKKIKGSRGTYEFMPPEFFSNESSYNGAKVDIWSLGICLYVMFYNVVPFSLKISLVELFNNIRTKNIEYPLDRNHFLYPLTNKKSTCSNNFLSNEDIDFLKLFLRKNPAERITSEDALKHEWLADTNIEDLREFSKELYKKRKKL

The inhibition is the drop in the measured response relative to a control, in per cent. Consider `NCC1CCCN1Cc1ccc(-c2ccc(-c3nc4ccc(F)cc4[nH]3)cc2)cc1` (stereo not given), for which the growth inhibition in experiment [1] was 100% (active); in experiment [4], 102% (active). Also, the inhibition is 31% in experiment [2] and -3% in experiment [3]. Further, the outcome in experiment [5], in experiment [6], in experiment [7] and in experiment [8] was inactive.

`COc1ccc(C(=O)Cn2nc(-c3ccc(Cl)cc3)ccc2=O)c(OC)c1`: the growth inhibition in experiment [1] was 70% (active); in experiment [4], 93% (active). The inhibition was -12% in experiment [2] and 4% in experiment [3]. In addition, the outcome in experiment [5], in experiment [6], in experiment [7] and in experiment [8] was inactive.

On to `CN1CCCN(Cc2cccc(-c3cccc(NC(=O)c4cccc(Cl)c4)c3)c2)CC1`, for which the growth inhibition in experiment [1] is 20%; in experiment [4], 96% (active). Also, the inhibition in experiment [2] is 17%; in experiment [3] it was -4%. For the same compound, the result in experiment [5], in experiment [6], in experiment [7] and in experiment [8] was inactive.

In the case of `COC(=O)c1ccc(Nc2nccc(Nc3ccc(Oc4ccccc4)cc3)n2)cc1`, the figures for the growth inhibition in experiment [1] and in experiment [4] were 15% and 93% (active), respectively. The inhibition in experiment [2] was -10%; in experiment [3], 7%. The outcome in experiment [5], in experiment [6], in experiment [7] and in experiment [8] was inactive.

For `COc1ccc(C)c(Nc2ccnc(Nc3cccc(-c4nc5ccccc5[nH]4)c3)n2)c1`, the growth inhibition in experiment [1] was 35%; in experiment [4] it was 98% (active). The inhibition was 27% in experiment [2] and -1% in experiment [3]. Moreover, the outcome in experiment [5], in experiment [6], in experiment [7] and in experiment [8] was inactive.

Turning to `COc1ccc2ncc(F)c(CCN3CC[C@@H](CNCc4cc5c(cn4)OCS5)C3)c2n1`, the results for the growth inhibition in experiment [1] and in experiment [4] were 29% and 98% (active), respectively. The inhibition in experiment [2] was 3%; in experiment [3], 0%. Moreover, the result in experiment [5], in experiment [6], in experiment [7] and in experiment [8] was inactive.

As for `O=C(NCCCCCN1CCC(c2c[nH]c3ccccc23)CC1)Nc1cccc(Br)c1`, the values for the growth inhibition in experiment [1] and in experiment [4] were -3% and 84% (active), respectively. For the same compound, the figures for the inhibition in experiment [2] and in experiment [3] were 39% and 3%, respectively. In addition, the outcome in experiment [5], in experiment [6], in experiment [7] and in experiment [8] was inactive.

With `Cc1cc(N2CCCC2=O)ccc1-c1ccc(C(=O)N2CCC(Oc3cccc(Cl)c3)CC2)cc1`, the growth inhibition in experiment [1] is 98% (active); in experiment [4], 99% (active). Further, the inhibition in experiment [2] was 34%; in experiment [3], -3%. For the same compound, the outcome in experiment [5], in experiment [6], in experiment [7] and in experiment [8] was inactive.

For `Oc1ccc(CCNc2nc(NCc3ccccc3-c3ccc(F)cc3)nc(N3CCNCC3)n2)cc1`, the figures for the growth inhibition in experiment [1] and in experiment [4] were 24% and 92% (active), respectively. The inhibition in experiment [2] was 15%; in experiment [3], 0%. Moreover, the outcome in experiment [5], in experiment [6], in experiment [7] and in experiment [8] was inactive.

`CC1(C)N=C(N)NC(NOCCCCCCONC2=NC(C)(C)N=C(N)N2)=N1`: the growth inhibition in experiment [1] is 98% (active); in experiment [4] it was 95% (active). For the same compound, the inhibition in experiment [2] is 34%; in experiment [3], -4%. Also, the result in experiment [5], in experiment [6], in experiment [7] and in experiment [8] was inactive.

Regarding `Cn1cnc(CCNC(=O)c2cccc(-c3csc(-c4nc5ccccc5[nH]4)c3)c2)c1`, the growth inhibition in experiment [1] was 26%; in experiment [4] it was 101% (active). Moreover, the inhibition was 33% in experiment [2] and 0% in experiment [3]. Also, the outcome in experiment [5], in experiment [6], in experiment [7] and in experiment [8] was inactive.

With `CCCc1cc(NCC)nc(Nc2ccc(F)cc2)n1`, the growth inhibition in experiment [1] is 36%; in experiment [4], 86% (active). Further, the inhibition is 16% in experiment [2] and -1% in experiment [3]. For the same compound, the result in experiment [5], in experiment [6], in experiment [7] and in experiment [8] was inactive.

In the case of `COc1ccc2nccc(NN=Cc3ccc([N+](=O)[O-])cc3)c2c1`, the growth inhibition in experiment [1] was 68% (active); in experiment [4] it was 100% (active). Also, the inhibition was 9% in experiment [2] and -2% in experiment [3]. In addition, the result in experiment [5], in experiment [6], in experiment [7] and in experiment [8] was inactive.

Consider `O=C(Nc1ccc(OC2CCN(Cc3ccccc3)C2)c(Cl)c1)c1cccs1` (stereo not given), for which the growth inhibition in experiment [1] was 96% (active); in experiment [4], 97% (active). The inhibition in experiment [2] is 13%; in experiment [3] it was -2%. The outcome in experiment [5], in experiment [6], in experiment [7] and in experiment [8] was inactive.

For the compound `CCC[C@@H]([C@@H](CC1CCCCC1)C(=O)N[C@H](C(=O)Nc1nccs1)[C@H](C)O)N(O)C=O`, the growth inhibition was 75% (active) in experiment [1] and 99% (active) in experiment [4]. Further, the inhibition in experiment [2] was -4%; in experiment [3] it was -5%. Besides, the outcome in experiment [5], in experiment [6], in experiment [7] and in experiment [8] was inactive.

On to `CC1CCN(c2nc(C(=O)Nc3ccc(F)cc3C(F)(F)F)c(C(C)C)s2)CC1`, for which the figures for the growth inhibition in experiment [1] and in experiment [4] were 66% (active) and 101% (active), respectively. The values for the inhibition in experiment [2] and in experiment [3] were 5% and -5%, respectively. Moreover, the result in experiment [5], in experiment [6], in experiment [7] and in experiment [8] was inactive.

As to `Cc1noc(C)c1-c1cccc(CNCc2ccc(-c3cccc(-c4nc5ccccc5[nH]4)c3)cc2)c1`, the growth inhibition was 57% (active) in experiment [1] and 100% (active) in experiment [4]. Besides, the inhibition is 50% (active) in experiment [2] and -1% in experiment [3]. The outcome in experiment [5], in experiment [6], in experiment [7] and in experiment [8] was inactive.

For `Cc1ccc2[nH]c(C3CCCNC3)c(-c3ccncc3)c2c1` (stereo not given), the growth inhibition in experiment [1] was 22%; in experiment [4], 101% (active). Besides, the values for the inhibition in experiment [2] and in experiment [3] were 10% and 0%, respectively. In addition, the result in experiment [5], in experiment [6], in experiment [7] and in experiment [8] was inactive.

On to `CNCCNCc1cccc(-c2ccc(-c3nc4ccc(C(F)(F)F)cc4[nH]3)s2)c1`, for which the figures for the growth inhibition in experiment [1] and in experiment [4] were 85% (active) and 98% (active), respectively. Further, the inhibition in experiment [2] is 31%; in experiment [3], 4%. Moreover, the outcome in experiment [5], in experiment [6], in experiment [7] and in experiment [8] was inactive.

Turning to `O=C(NCCN1CCCCC1)c1ccc(CNC(=O)c2ccc(O)c(-c3cccc(C(F)(F)F)c3)c2)cc1`, the growth inhibition in experiment [1] was 47%; in experiment [4], 94% (active). Further, the inhibition was 3% in experiment [2] and 1% in experiment [3]. Besides, the result in experiment [5], in experiment [6], in experiment [7] and in experiment [8] was inactive.

The record behind these values is PubChem BioAssay.
